Laboratory results as given in PubChem BioAssay (NCI).
Compounds without any hit were thinned out: in the full panel of roughly 83,000, 20% have a hit.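 Note: values are percent growth. 100 is the growth of untreated cells, values between 100 and 0 indicate rising inhibition; between -100 and 0 indicates cell death.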 The source made the active and inactive calls. The calls were made as follows: active = growth percent below 10; inactive = the rest.

How the values were obtained:
Experiment in all cases: NCI-60 one-dose screen, 48 h (100 = growth as untreated, 0 = no growth, -100 = all killed)
Conditions in all cases: 10 µM unless noted
[1] = system: SR leukemia
[2] = system: RPMI-8226 leukemia
[3] = system: OVCAR-8 ovarian
[4] = system: OVCAR-5 ovarian
[5] = system: OVCAR-4 ovarian
[6] = system: SK-OV-3 ovarian
[7] = system: IGROV1 ovarian
[8] = system: OVCAR-3 ovarian
[9] = system: HS 578T breast
[10] = system: NCI/ADR-RES ovarian
[11] = system: T-47D breast
[12] = system: BT-549 breast
[13] = system: MDA-MB-435 melanoma
[14] = system: SW-620 colon
[15] = system: MCF7 breast
[16] = system: HCC-2998 colon
[17] = system: KM12 colon
[18] = system: HCT-116 colon

Measured: growth

Nc1ncc(-c2ccc3ncnc(N4CCc5ccc(Cl)cc54)c3c2)cn1
active: [1] -10.6% | [2] -35.6% | [3] 4.28% | [4] 7.02% | [5] 2.15% | [6] -22.2% | [7] -47.7% | [8] 3.17% | [9] -24.5% | [10] 3.68% | [11] -7.59% | [12] -25% | [13] 7.35% | [14] 0.122% | [16] 5.87% | [17] 6.87%
inactive: [15] 10.6%

COc1ccc(-c2nc(SCCC(C)C)nc(N/N=C(/C)c3ccc(N)cc3)c2C#N)cc1
inactive: [1] 90.2% | [2] 93.3% | [3] 92.7% | [4] 93.7% | [5] 101% | [6] 89% | [7] 79% | [8] 99.2% | [9] 92.4% | [10] 93.6% | [11] 85% | [12] 96.7% | [13] 104% | [15] 86.1% | [18] 94.3% | [16] 97.4% | [17] 92.1%

O=C(NS(=O)(=O)c1ccccc1)n1cc(-c2ccncc2)c(-c2cc(O)cc(Cl)c2)n1
inactive: [1] 42.6% | [2] 85.2% | [3] 104% | [4] 115% | [5] 92.2% | [6] 107% | [7] 99.4% | [8] 108% | [9] 104% | [10] 97.3% | [11] 90.1% | [12] 101% | [13] 66.6% | [14] 123% | [15] 102% | [17] 99.5%

COc1ccc(N2C(=O)/C(=C/C(Cl)=C/c3ccc([N+](=O)[O-])cc3)SC2=S)cc1
inactive: [4] 10% | [5] 10.4% | [6] 40.8% | [9] 26.3% | [15] 10.4%
active: [1] -6.82% | [2] -9.98% | [3] 6.6% | [7] -52.7% | [8] -57.6% | [10] 8.97% | [11] -14.9% | [12] -4.68% | [13] -14.4% | [14] -13.7% | [16] -20.2% | [17] -61.5%

COC(=O)c1c(C)nc(C)c2c1C(=O)C(Br)=C(NCCCCO)C2=O
inactive: [1] 46.4% | [2] 75.1% | [3] 57.7% | [4] 101% | [5] 38.4% | [6] 121% | [7] 52.9% | [9] 87.7% | [10] 80% | [11] 76.9% | [12] 91.2% | [14] 67.8% | [15] 37.8% | [16] 78.7% | [17] 61.9%
active: [8] 1.87% | [13] -25.3%

COc1ccc(C2CC(=O)Oc3c(OC)c4c(c(OC)c32)OCO4)cc1 (configuration not stated)
inactive: [1] 61.8% | [2] 89.4% | [3] 98.2% | [4] 92.2% | [5] 106% | [6] 92% | [7] 92.7% | [8] 109% | [9] 93.7% | [10] 92.4% | [11] 103% | [12] 87.6% | [13] 56.8% | [14] 89.7% | [15] 92.7% | [18] 96.9% | [17] 88.1%

Cc1ccc(OCCOCCOCCOCCOc2ccc(C)n(O)c2=S)c(=S)n1O
inactive: [2] 13.4% | [4] 39.1% | [5] 24.4% | [7] 30.9% | [8] 25% | [9] 44% | [12] 14.1% | [13] 29.4% | [14] 25.7% | [15] 10.1% | [17] 18.6%
active: [1] 6.36% | [3] 9.37% | [6] 0.0112% | [10] 1.43% | [11] 8.09% | [16] 5.72%

O=C(Nc1ccccc1CNc1nc(Nc2ccc(OCCN3CCCC3)cc2)ncc1Cl)NC1CCCCC1
inactive: [2] 60.8% | [3] 57.5% | [4] 114% | [5] 46.6% | [6] 104% | [7] 88.1% | [8] 99.5% | [9] 85.2% | [10] 74% | [11] 100% | [12] 83.7% | [14] 87.7% | [15] 55.2% | [16] 95.5% | [17] 71.5%
active: [1] 5.48% | [13] -83.9%

COC(=O)c1c(C)nc(C)c2c1C(=O)C(Br)=C(NCCN1CCOCC1)C2=O
inactive: [1] 107% | [2] 93.7% | [3] 81.9% | [4] 118% | [5] 73.8% | [6] 138% | [7] 96.2% | [8] 13.2% | [9] 110% | [10] 103% | [11] 114% | [12] 101% | [13] 56.1% | [15] 82.3% | [18] 67.4% | [16] 101% | [17] 96.9%
